# Laboratory results: the supplement of paper PMC7411054
# Counter-ions that a name gives are not always drawn.
# System: HepG2-TP53BP1-CLTA
# Experiment: lowest phenotypically active concentration; higher = less potent
# Settings: treatment time: 24 h
# Method in brief: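 Cells from fifteen gene-edited reporter lines (A549, HepG2 and WPMY1) were treated for 24 h at 0.3, 1, 3 or 9 µM and imaged live, four wells per condition. Features were normalised per well to solvent control wells. A condition deviated if ≥3 of 4 wells passed the 95th percentile of control Euclidean distances and was reproducible if its median replicate Pearson correlation beat the 95th percentile of non-replicates; phenotypic activity needed both.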
row,SMILES,lowest phenotypically active concentration [µM]
1,Nc1nc(Cl)nc2c1ncn2[C@@H]1O[C@H](CO)[C@@H](O)[C@@H]1F [clofarabine],≤ 0.3
2,Cc1nc(Nc2ncc(C(=O)Nc3c(C)cccc3Cl)s2)cc(N2CCN(CCO)CC2)n1 [dasatinib],≤ 0.3
3,O=C(NCc1cccc(O)c1)Nc1nc(-c2ccncc2)cs1 [RKI 1447 dihydrochloride],≤ 0.3
4,CC(C)n1nc(-c2cc3cc(O)ccc3[nH]2)c2c(N)ncnc21,3
5,COc1ccc(-c2ccc3ncc4c(c3c2)n(-c2ccc(N3CCNCC3)c(C(F)(F)F)c2)c(=O)n4C)cn1,≤ 0.3
6,CC(C)(C)c1cnc(CSc2cnc(NC(=O)C3CCNCC3)s2)o1,≤ 0.3
7,O=C(O)c1ccc(Nc2ncc3c(n2)-c2ccc(Cl)cc2C(c2c(F)cccc2F)=NC3)cc1,≤ 0.3
8,COc1ccc(S(=O)(=O)N(C(C)=O)c2ccccc2/C=C/c2cc[n+]([O-])cc2)cc1,3
9,CC(C)(C)Nc1nc(Nc2ccc(C(N)=O)cc2)cc(N)c1C#N,3
10,Nc1cccc(-c2cc3c(Oc4cccc(O)c4)ncnc3[nH]2)c1,3
11,c1ccc2c(c1)Cc1c(Nc3ccc4c(c3)OCCO4)n[nH]c1-2,3
12,Cc1c(NC(=O)OC[C@@H]2COCCN2)cn2ncnc(Nc3ccc4c(cnn4Cc4cccc(F)c4)c3)c12,3
13,CCC(=O)N1CCN(c2ccc(-n3c(=O)ccc4cnc5ccc(-c6cnc7ccccc7c6)cc5c43)cc2C(F)(F)F)CC1 [Torin 1],≤ 0.3
14,COc1c(Nc2cc(C)[nH]n2)nc(Sc2ccc(S(=O)(=O)Cc3cccc([N+](=O)[O-])c3F)cc2F)nc1N1CCOCC1 [Centrinone],3
15,COc1cc2c(NC3CCN(C(C)C)CC3)nc(N3CCC(F)(F)CC3)nc2cc1OCCCN1CCCC1,1
16,CC(=O)c1c(C)c2cnc(Nc3ccc(N4CCNCC4)cn3)nc2n(C2CCCC2)c1=O,≤ 0.3
17,CN1c2ccccc2C(=O)N2CCc3c([nH]c4ccccc34)[C@H]21 [Evodiamine],3
18,CO[C@H]1C=CC=C(C)C(=O)NC2=CC(=O)C(NCCN(C)C)=C(C[C@@H](C)C[C@H](OC)[C@H](O)[C@@H](C)C=C(C)[C@@H]1OC(N)=O)C2=O [17-DMAG hydrochloride],≤ 0.3
19,Cc1noc(C)c1-c1cc(O)cc(C(O)c2ccccc2)c1 (centres undefined),3
20,O=C(Nc1ccc(-c2ccnc(Nc3ccc(N4CCOCC4)cc3)n2)cc1)[C@@H]1CCCN1,9

row,SMILES,lowest phenotypically active concentration [µM]
1,NC1(C(=O)N[C@@H](CCO)c2ccc(Cl)cc2)CCN(c2ncnc3[nH]ccc23)CC1,1
2,NC(=O)Nc1cc(-c2cccc(F)c2)sc1C(=O)N[C@H]1CCCNC1 [AZD 7762 hydrochloride],≤ 0.3
3,COc1cc2nc(-c3cc(F)ccc3O)nc(N[C@@H]3CNC[C@H]3C(C)(C)O)c2cc1OC,1
4,Cc1c[nH]c2nccc(Oc3c(F)cc(Nc4cc(Cl)nc(N)n4)cc3F)c12,≤ 0.3
5,C[C@H]1[C@H]2CC[C@H]3[C@@H]4CC=C5C[C@@H](N(C)C)CC[C@]5(C)[C@H]4CC[C@]23CN1C [Conessine],1
6,CON(C)C(=O)N1N=C(c2cc(F)ccc2F)S[C@@]1(CCCN)c1ccccc1 [ARRY 520 trifluoroacetate],≤ 0.3
7,CC[C@H](CO)Nc1nc(NCc2ccc(-c3ccccn3)cc2)c2ncn(C(C)C)c2n1,≤ 0.3
8,Oc1cccc(-c2nc(N3CCOCC3)c3oc4ncccc4c3n2)c1 [PI 103 hydrochloride],≤ 0.3
9,COc1cc(/C=C/c2ccc(OC)cc2OC)cc(OC)c1,3
10,COc1cc2c(cc1-c1c(C)noc1C)ncc1[nH]c(=O)n([C@H](C)c3ccccn3)c12 [I-BET 151 dihydrochloride],3
11,COc1cccc(-c2cc(F)ccc2[C@H]2Cc3nc(N)nc(C)c3C(=O)N2)n1,≤ 0.3
12,COc1cc(C(=O)NC2CCN(C)CC2)c(F)cc1Nc1ncc2c(n1)N(C1CCCC1)CC(F)(F)C(=O)N2C [TAK 960 hydrochloride],≤ 0.3
13,CC[C@]1(O)C[C@@H]2CN(CCc3c([nH]c4ccccc34)[C@@](C(=O)OC)(c3cc4c(cc3OC)N(C=O)[C@H]3[C@@](O)(C(=O)OC)[C@H](OC(C)=O)[C@]5(CC)C=CCN6CC[C@]43[C@@H]65)C2)C1 [vincristine],≤ 0.3
14,OC[C@H]1O[C@@H](n2cnc3c(NCc4ccco4)ncnc32)[C@H](O)[C@@H]1O [Kinetin riboside],3
15,N#Cc1c(C2CCNCC2)cc(-c2c(O)cccc2OCC2CC2)nc1N,9
16,C=CC(=O)Nc1cccc(Nc2nc(Nc3ccc(OCCOC)cc3)ncc2F)c1,9
17,COc1cc(N2CCC(N3CCN(C)CC3)CC2)ccc1Nc1ncnc(Nc2ccccc2S(=O)(=O)C(C)C)n1,9
18,Fc1ccccc1CNCc1ccc(-c2ccnc3[nH]ccc23)cc1 [OXA 06 dihydrochloride],1
19,C[C@H]1COCCN1c1cc(C2(S(=O)(=O)C3CC3)CC2)nc(-c2ccc(NC(=S)NCCO)cc2)n1,≤ 0.3
